Here are results for 18 compounds from PubChem BioAssay (NCATS).

A number with no mark means an inactive call. Results filed as inconclusive are left out. Calls of active or inactive are those of the source. The call rests on the fitted dose curve; in most records, active means well fitted curve in the direction sought with a large enough effect; inconclusive means small, poorly fitted or top-dose-only effect, or another doubt; inactive means no such curve, though single readings can be large; an effect the other way counts as inactive or inconclusive.

Test [1] addresses Glutathione peroxidase 1 (Homo sapiens) (UniProt P07203). Kind of test: Primary qHTS Assay for Inhibitors of Recombinant Selenoprotein Glutathione Peroxidase 1 (GPX1) (AID 1845191). Further: nearly all actives have a fitted effect of over 65% in size. On activity, negative = inhibition: on the % scale 0 is the no-effect control and ±100 the full control effect. In short, it runs like this:
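NADPH consumption tracked by fluorescence at 340/450 nm between t=0 and t=15 min, room temperature. Final mix: 10 nM GPX1, 100 nM glutathione reductase, 1 mM GSH, 0.5 mM NADPH, 0.5 mM cumene hydroperoxide, 0.01% BSA; 30 min compound–enzyme preincubation.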

For test [2], the target named is Phospholipid hydroperoxide glutathione peroxidase GPX4 (Homo sapiens) (UniProt P36969). Kind of test: Primary qHTS Assay for Inhibitors of Recombinant Selenoprotein Glutathione Peroxidase 4 (GPX4) (AID 1845192). Further: nearly all actives have a fitted effect of over 65% in size. On activity change, negative = inhibition: series mostly up to about 50 µM; on the % scale 0 is the no-effect control and ±100 the full control effect. In short, it runs like this:
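NADPH consumption followed by fluorescence at 340/450 nm, t=0 and after 15 min at room temperature. Reaction started with cumene hydroperoxide (0.5 mM final) after 30 min compound–GPX4 preincubation; final 200 nM GPX4, 100 nM GR, 1 mM GSH, 0.5 mM NADPH.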
A general note: Quantitative high-throughput screening tests each substance at several concentrations.

Test [3] deals with Luciferin 4-monooxygenase (Photinus pyralis) (UniProt P08659). The test can be described thus: Primary firefly luciferase (FLuc) qHTS assay for identification of artifact compounds. (AID 1845220). Further: nearly all actives have a fitted effect of over 60% in size.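 On activity change, negative = inhibition: series mostly up to about 54 µM; plate controls were DMSO vehicle for no effect and no enzyme for full effect.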 In short, it runs like this:
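Cell-free, 1536-well qHTS. Buffer pH 7.6 with 0.01% Tween-20 and 0.05% BSA; 10 uM D-luciferin, 10 uM ATP; 10 nM P. pyralis luciferase; luminescence after 5 min.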

Test [4] is described as follows: Primary fluorescence-based thiol-reactive (MSTI) qHTS assay for identification of artifact compounds. (AID 1845221). Further: nearly all actives have a fitted effect of over 65% in size. Further: potency means the concentration at half of the fitted maximal effect.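 On activity change, negative = thiol reactive: series mostly up to about 54 µM; thiol-reactive compounds lower the probe fluorescence signal.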 In short, it runs like this: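 Probe: MSTI 4 uM, PBS pH 7.4, 2% DMSO. Incubation 1 h, RT, light-protected. Readout fluorescence 525/598 nm.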
Test [5] relates to Nanoluciferase (engineered Oplophorus gracilirostris luciferase). The test can be described thus: Primary Nanoluciferase (NLuc) qHTS assay for identification of artifact compounds. (AID 1845222).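 Further: series mostly up to about 54 µM; 0% = DMSO and -100% = no enzyme.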 An outline of the steps:
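Compounds are pinned into diluted (1:55) conditioned medium of NLuc-expressing S16 cells and held 15 min at room temperature protected from light. Nano-Glo substrate follows, and luminescence is read 5 min later.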

Test [6] addresses Metallo-beta-lactamase type 2 (Klebsiella pneumoniae) (UniProt C7C422). The test can be described thus: qHTS to identify inhibitors of the New Delhi Metallo-beta-lactamase (NDM): assay validation screen against the NCATS LOPAC Collection (AID 1794843).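 Further: nitrocefin turnover by NDM-1 measured as 485 nm absorbance at plateau; series mostly up to about 38 µM; on the % scale 0 is the no-effect control and ±100 the full control effect.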 The text has this: Assay Submitter (PI): James Inglese Ph.D., Patricia Dranchak Ph.D., Mahesh Aitha Ph.D.
Assay Development and Screening Technology Laboratory (ADST)
National Center for Advancing Translational Sciences (NCATS), Rockville, MD
National Institute of Health (NIH), Bethesda, Maryland
The metallo-beta-lactamases (MBL) are a main antibiotic resistance mechanism evolved by bacteria. There is an urgent clinical need for MBL inhibitors to mitigate this growing threat. To support a machine-based learning study, qHTS has been used to experimentally test inhibitors identified by prediction tools.
PROTOCOL TABLE (as described by Inglese et al., 2007)
SEQUENCE No. (e.g., 1, 2, 3, etc.); […] (e.g., enzyme, Incubation, Reagent, etc.); VALUE; DESCRIPTION
1; NDM-1; 4 uL of 3 nM enzyme in 50 mM HEPES (pH 7.0), 1 uM Zn2SO4, 0.01% Tween20; Use BioRaptr to dispense into Aurora black, clear bottom low base 1536-well plates
2; Compounds; 23 nL; Use Pin Tool (Wako) to transfer DMSO control and library compounds in DMSO
4; Reagent; 2 uL of 50 uM nitrocefin
6; Detector; Absorbance at 485 nm (bandwidth = 5 nm, 25 flashes/well) on Tecan Infinity […]
6; Default reader settings were applied for absorbance read at 485 nm, bandwidth = 5 nm, 25 flashes/well. […]
Yasgar A, Shinn P, Jadhav A, Auld D, Michael S, Zheng W, Austin CP, Inglese J, Simeonov A. 2008. Compound Management for Quantitative High-Throughput Screening. […]

Chain of Glutathione peroxidase 1 (Homo sapiens) (P07203 whole entry, looked up): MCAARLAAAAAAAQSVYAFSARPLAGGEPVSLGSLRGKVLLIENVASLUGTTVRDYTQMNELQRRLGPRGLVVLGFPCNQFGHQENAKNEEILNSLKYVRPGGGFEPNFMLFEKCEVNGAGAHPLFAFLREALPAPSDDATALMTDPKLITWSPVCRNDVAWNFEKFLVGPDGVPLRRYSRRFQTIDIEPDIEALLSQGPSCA
Chain of Phospholipid hydroperoxide glutathione peroxidase GPX4 (Homo sapiens) (P36969 whole entry, looked up): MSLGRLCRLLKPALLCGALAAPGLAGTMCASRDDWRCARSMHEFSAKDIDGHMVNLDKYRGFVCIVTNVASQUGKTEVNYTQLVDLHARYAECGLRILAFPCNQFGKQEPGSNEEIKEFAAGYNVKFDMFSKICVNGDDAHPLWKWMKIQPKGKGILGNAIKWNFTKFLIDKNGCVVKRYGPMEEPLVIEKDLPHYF
Chain of Metallo-beta-lactamase type 2 (Klebsiella pneumoniae) (C7C422 whole entry, looked up): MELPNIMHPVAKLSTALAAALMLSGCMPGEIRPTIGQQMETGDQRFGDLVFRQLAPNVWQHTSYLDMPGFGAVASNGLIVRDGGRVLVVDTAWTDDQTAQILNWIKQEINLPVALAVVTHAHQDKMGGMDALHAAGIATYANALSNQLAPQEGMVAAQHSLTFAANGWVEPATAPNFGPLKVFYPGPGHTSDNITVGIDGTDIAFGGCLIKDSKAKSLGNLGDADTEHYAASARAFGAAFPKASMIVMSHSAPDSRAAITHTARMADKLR

`O=C(O)[C@H](Cc1ccc(Nc2nccc3ccncc23)cc1)NC1=C(Br)C(=O)C12CCCCC2`: the Potency result in test [1], in test [2], in test [3], in test [4] and in test [5] was “inactive” each time.
With `Cc1cc(-c2cc(O)ccc2Cl)cc2nnc(Nc3ccc(OCCN4CCCC4)cc3)nc12`, the Potency result in test [1], in test [2], in test [3] and in test [5] was “inactive” in each case. In test [4], the Potency was 3770 nM (active).
For `N=c1nc2n(cc1F)C1OC(CO)C(O)C1O2` (stereo not drawn), the Potency result in test [1], in test [2], in test [3], in test [4] and in test [5] was “inactive” in each case.
Regarding `C[C@@H]1O[C@@H](O[C@H]2[C@H](O)[C@@H](C(=O)O)O[C@@H](O[C@H]3CC[C@@]4(C)C(CC[C@]5(C)C4CC=C4C6CC(C)(C)CC[C@]6(C(=O)O)CC[C@]45C)C3(C)C)[C@@H]2O[C@@H]2OC[C@@H](O)[C@H](O)[C@H]2O)[C@H](O)[C@H](O)[C@H]1O` (stereo partly drawn), the Potency entry in test [1] and in test [2] was “inactive” each time. Besides, the activity change, negative = inhibition in test [3] was 1.83% [at 11.6 µM]. The activity change, negative = thiol reactive in test [4] was 129% [at 11.5 µM]. In addition, the activity, negative = inhibition in test [5] is 0.398% [at 11.6 µM].
In the case of `C[C@@H]1O[C@@H](O[C@H]2[C@H](O)[C@@H](O)[C@H](OC[C@H]3O[C@@H](OC(=O)[C@]45CCC(C)(C)C[C@H]4C4=CCC6[C@@]7(C)CC[C@H](O[C@@H]8OC[C@H](O)[C@H](O[C@@H]9O[C@H](CO)[C@@H](O)[C@H](O)[C@H]9O)[C@H]8O)[C@@](C)(CO)C7CC[C@@]6(C)[C@]4(C)CC5)[C@H](O)[C@@H](O)[C@@H]3O)O[C@@H]2CO)[C@H](O)[C@H](O)[C@H]1O` (stereo partly drawn), the activity, negative = inhibition in test [1] is -7.31% [at 9.52 µM]; in test [5], 3.4% [at 11.6 µM]. Moreover, the activity change, negative = inhibition was -3.72% [at 9.73 µM] in test [2] and 2.93% [at 11.6 µM] in test [3]. In addition, the activity change, negative = thiol reactive in test [4] is 205% [at 11.5 µM].
Take `CC[C@]1(O)CC2CN(CCc3c([nH]c4ccccc34)[C@@](C(=O)OC)(c3cc4c(cc3OC)N(C)[C@H]3[C@@](O)(C(=O)OC)[C@H](OC(C)=O)[C@]5(CC)C=CCN6CC[C@]43[C@@H]65)C2)C1` (stereo partly drawn): in test [6], the result was inactive. Moreover, the Potency entry in test [1], in test [2], in test [3], in test [4] and in test [5] was “inactive” in each case.
In the case of `CC(C)N(CCCCOCC(=O)NS(C)(=O)=O)c1cnc(-c2ccccc2)c(-c2ccccc2)n1`, the Potency entry in test [1], in test [2], in test [3] and in test [4] was “inactive” each time.
Consider `CC1=C(C)C(=O)OC(C(C)C2CCC3C4CC=C5CC(OC6OC(COC7OC(CO)C(O)C(O)C7O)C(O)C(O)C6O)CC(O)C5(C)C4CCC23C)C1` (stereo not drawn), for which the Potency result in test [1], in test [2], in test [3], in test [4] and in test [5] was “inactive” each time.
With `O=C(O)c1cc(I)ccc1NC(=O)[C@H](Cc1ccccc1)NCc1ccccc1`, the Potency entry in test [1], in test [2], in test [3] and in test [4] was “inactive” each time.
Turning to `CC(=O)OC1C(OC(=O)c2ccccc2)C2C(C)(C)CC(=O)CC2(C)C23CCC(C)(C2)C(O)CC13` (stereo not drawn), the Potency result in test [1], in test [2], in test [3], in test [4] and in test [5] was “inactive” throughout.
Consider `COc1cc(N2CCOCC2)ccc1Nc1ncc(Cl)c(Nc2ccccc2NS(C)(=O)=O)n1`, for which the Potency result in test [1], in test [2], in test [3] and in test [5] was “inactive” throughout. Further, the Potency in test [4] was 1340 nM (active).
For the compound `O=C(c1cc2c(cc1F)OC(c1ccc(F)cc1)(c1ccc(Cl)cc1Cl)O2)N1CCOCC1` (stereo not drawn), the Potency result in test [1], in test [2], in test [3], in test [4] and in test [5] was “inactive” in each case.
For the compound `CC1=C2C[C@H]3O[C@@]3(C)CCC3O[C@@]3(C)C[C@@]2(O)OC1=O` (stereo partly drawn), the Potency result in test [1], in test [2], in test [3], in test [4] and in test [5] was “inactive” each time.
Consider `CCCC(=O)NCCc1csc(-c2ccc(Cl)cc2)n1`, for which the Potency result in test [1], in test [2], in test [3], in test [4] and in test [5] was “inactive” in each case.
On to `CC(C)C(NC(=O)c1ccc2ccccc2n1)C(=O)NC(CC(=O)O)C(=O)COc1c(F)cccc1F` (stereo not drawn), for which the Potency result in test [1], in test [2], in test [3] and in test [4] was “inactive” in each case.
As for `CC(C)[C@@H](CS(=O)(=O)C(C)C)N1C(=O)[C@@](C)(CC(=O)O)C[C@H](c2cccc(Cl)c2)[C@H]1c1ccc(Cl)cc1`, the Potency result in test [1], in test [2], in test [3], in test [4] and in test [5] was “inactive” in each case.
Turning to `C[C@H]1C(=O)N2c3ccccc3[C@@]3(O)C[C@@H]4C(=O)N[C@](C)(c5nc6ccccc6c(=O)n54)N1[C@@H]23`, the Potency entry in test [1], in test [2], in test [3], in test [4] and in test [5] was “inactive” in each case.
For `C[C@@H]1O[C@@H](O[C@H]2[C@H](O[C@H]3[C@H](O[C@H]4CC[C@@]5(C)C(CC[C@]6(C)C5CC=C5[C@@H]7CC(C)(C)CC[C@]7(C(=O)O[C@@H]7O[C@H](CO)[C@@H](O[C@@H]8O[C@@H](C)[C@H](O)[C@@H](O)[C@H]8O)[C@H](O)[C@H]7O)CC[C@]56C)C4(C)C)OC[C@H](O)[C@@H]3O)O[C@H](CO)[C@@H](O)[C@@H]2O)[C@H](O)[C@H](O)[C@H]1O` (stereo partly drawn), the outcome in test [1] was “inactive [at 9.52 µM]”; in test [3], “inactive [at 11.6 µM]”. In test [2], the activity change, negative = inhibition is 0.115% [at 9.73 µM]. Further, the activity change, negative = thiol reactive in test [4] is 125% [at 11.5 µM]. In test [5], the activity, negative = inhibition was 4.91% [at 11.6 µM].
